Measured values published in PubChem BioAssay AID504675 (Southern Research Specialized Biocontainment Screening …, 2011).
The source made the active and inactive calls.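 Rule for the calls: active = compound blocking phage killing of bacteria by at least 30% at some tested dose; inactive = the rest.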

Assay: inhibition of K1F phage lysis of E. coli UTI89, dose response, capsule biogenesis inhibitor project, strain UTI89, C7 control, set 3 (AID 504675)
Conditions: E. coli UTI89 K1 capsule; OD600, at 100 µM (top of the series)

outcome, inactive:
O=C(O)c1cc(-c2ccc(F)cc2)nc2ccccc12
O=C(O)c1cc(-c2cccc(F)c2)nc2ccccc12
COc1cccc(-c2cc(C(=O)O)c3ccccc3n2)c1
COc1ccc2nc(NC(=O)c3ccccc3OC)sc2c1
COc1ccc2nc(NC(=O)c3ccccc3)sc2c1
COc1ccc2nc(NC(=O)c3ccc(F)cc3)sc2c1
COc1cccc(C(=O)Nc2nc3ccc(OC)cc3s2)c1
N=c1n(CCN2CCCC2)c2ccccc2n1CC(O)c1ccc(Cl)c(Cl)c1 (centres undefined)
COc1ccc(C(=O)Nc2nc3ccc(OC)cc3s2)cc1
